# Measured values taken from PubChem BioAssay AID485294 (National Center for Advancing Translational Sciences (NCATS), 2010).
# The campaign covered roughly 370,000 compounds. About 150 (0.041%) were called active. Not shown: some 14% with an inconclusive outcome. Calls come from the whole dose curve; as a rule, active = well fitted inhibition curve with a large enough effect; inconclusive = small, poorly fitted or top-dose-only effect; inactive = flat fitted curve, though single readings scatter. Many of the other results were omitted from the sample, so actives are more common in it than they were.
# Target: Beta-lactamase (Escherichia coli (strain K12)) (UniProt P00811)
# Assay: qHTS Inhibitors of AmpC Beta-Lactamase (assay with detergent); note: nearly all actives have a fitted effect of over 25% in size;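 for activity change, negative = inhibition: 0% = no-compound wells and -100% = no-enzyme wells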
# Conditions: AmpC hydrolysis of nitrocefin, absorbance 480 nm, 0.01% Triton; series mostly up to 114 µM; activity change, negative = inhibition: at the top concentration
# Procedure: NIH Molecular Libraries Probe Production Network [MLPCN] NIH Chemical Genomics Center [NCGC] Assay Provider: Professor Brian Shoichet, UCSF Assay Overview: This aggregation profiling approach exploits the sensitivity of aggregate formation to detergent. Inhibition of b-lactamase is measured in the presence and absence of 0.01% Triton X-100. This particular assay had the prescence of 0.01% Triton X-100. See Pubchem assay "Promiscuous and Specific Inhibitors of AmpC Beta-Lactamase (assay without detergent)" for related screen. Compounds that inhibit only in the absence of detergent are considered likely promiscuous aggregators. A screen of 1,030 compounds was performed in Brian Shoichet's lab in 96-well format. AmpC activity was measured by following the absorbance at 480 nm. Nitrocefin is a chromogenic substrate: while nitrocefin is yellow (lmax 390 nm), the product of its hydrolysis is red (lmax 486 nm, 17,000 M-1). AmpC beta lactamase was provided by Shoichet Lab, UCSF.
# Buffer: 20 mM phosphate buffer, pH 7.0 Triton X-100: No Detergent screen: 0.0001%, Detergent screen: 0.01%. Reagents/Controls: Buffer in columns 3 and 4 as negative control (no enzyme). 5.3 nM AmpC in columns 1, 2, 5-48. Titration of UCSF compound 9 control (from 10 mM, then 1:2) pin-transferred to column 2. Column 1 is neutral (100% activity). Assay Steps: Six uL of reagents were dispensed to 1536-well Greiner black clear bottom plates. Compounds and controls (23 nL) were transferred via Kalypsys PinTool. The plates were incubated for 15 min at room temperature, and then 2 uL of 800 uM solution of nitrocefin was added to start the reaction. The plates were immediately transferred to and read every 20 seconds for 4 min on ViewLux (Perkin-Elmer) High-throughput CCD imager using 480 nm absorbance protocol. During dispense, reagent bottles were kept submerged into 4 deg C water bath. Keywords: NIH Roadmap, MLSCN, MLI, MLSMR, qHTS, NCGC, AmpC Beta-Lactamase, Aggregation
# Potency is the fitted concentration of half-maximal effect.
# Sequence of Beta-lactamase (Escherichia coli (strain K12)) (P00811 whole entry, looked up): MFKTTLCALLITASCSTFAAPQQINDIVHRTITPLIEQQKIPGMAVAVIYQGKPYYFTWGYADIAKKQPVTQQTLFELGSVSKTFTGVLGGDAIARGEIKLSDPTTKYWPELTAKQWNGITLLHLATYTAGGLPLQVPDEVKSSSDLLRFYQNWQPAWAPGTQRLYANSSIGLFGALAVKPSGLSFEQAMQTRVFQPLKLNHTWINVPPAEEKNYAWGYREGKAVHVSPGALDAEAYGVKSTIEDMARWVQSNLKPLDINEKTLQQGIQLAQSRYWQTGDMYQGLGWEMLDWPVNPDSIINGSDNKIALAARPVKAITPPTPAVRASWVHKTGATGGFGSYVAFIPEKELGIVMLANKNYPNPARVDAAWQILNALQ
SMILES,"activity change, negative = inhibition",Potency
CCCCN(CC)CCCNC(=O)Cn1ncc2c([nH]c3ccc(C)cc32)c1=O,2.61% (inactive),
COc1ccc2c(Sc3ccc(C)cc3)c(C(=O)NC(C)c3ccccc3)[nH]c2c1 (centres undefined),1.51% (inactive),
O=C(/C=C/c1ccccc1)Nc1cc(-c2nc3cc(Cl)ccc3o2)ccc1Cl,-2.1% (inactive),
COC(=O)C1=C(Nc2ccc(OC)cc2)C=C(C)C(C(=O)OC)C1c1ccc(C)cc1 (centres undefined),-11.6% (inactive),
Cc1c(C(=O)N2CCCC2)oc2c1-c1nn(CC(=O)NCc3ccc(OC(C)C)cc3)cc1CC2,-0.874% (inactive),
COc1ccc(/C=C/c2nc(C#N)c(NCc3ccc(F)cc3)o2)cc1OC,-1.11% (inactive),
COc1ccc(N2C(=O)CSC23C(=O)N(Cc2cccc(F)c2)c2ccccc23)cc1Cl (centres undefined),20.8% (inactive),
Cn1c2cc(B(O)O)sc2c2cnn(Cc3ccccc3F)c(=O)c21,,2.82 µM (active)
COc1ccc(Cl)cc1-n1c(CCC(=O)O)ccc1-c1ccc(C)cc1,3.97% (inactive),
CCCCN(CC)CCCNC(=O)c1nn(C)c2c1CS(=O)(=O)c1ccccc1-2,17.6% (inactive),
CCCNC(=O)CCC(=O)N1Cc2ccccc2Oc2ncccc21,26.6% (inactive),
CCOc1ccc(C(NC(=O)c2cc(OC)c(OC)c(OC)c2)c2cc(Cl)c3cccnc3c2O)cc1 (centres undefined),-6.18% (inactive),
COc1cc2nc(SCc3ccc(F)cc3)n3nc(CCn4c(C)nc5ccccc54)nc3c2cc1OC,3.25% (inactive),
CC1=C(C(=O)OCc2ccc(C)cc2)C(c2ccccc2Cl)CC(=O)N1 (centres undefined),-0.201% (inactive),
COc1ccc(Cl)cc1S(=O)(=O)N1CCC(c2ccncc2)CC1,5.01% (inactive),
COc1ccc(CCNC(=O)Cn2c(=O)cc(C(F)(F)F)c3c(C)nn(C)c32)c(OC)c1,6.4% (inactive),
C[C@@H](NC(=O)OC(C)(C)C)c1nnc(S(=O)(=O)Cc2ccccc2)o1,,8.91 µM (active)
Cc1ccccc1C(=O)O,-5.95% (inactive),
CC(C)(C)c1cc(CN2CCN(CCC#N)CC2)cc(C(C)(C)C)c1O,,35.5 µM (active)
COC(=O)c1cc(NC(=O)c2cnc(SC)nc2-c2ccccc2)cc(C(=O)OC)c1,7.39% (inactive),
Cc1ccc(-c2cnc(NCc3ccc(C(C)C)cc3)n2C)cc1,1.02% (inactive),
CCCCOc1ccc(CN2C(=O)C(=O)c3cc(Br)cc(C)c32)cc1OC,13.6% (inactive),
CC(=O)c1cccc(NC(=O)CSc2nc3c(c(=O)[nH]2)CCC3)c1,-2.77% (inactive),
COc1ccc(NC(=O)CCN2CCN(CCO)CC2)cc1,1.07% (inactive),
Cc1ccc(NC(=O)Cc2ccc(NC(=O)N3CCCCc4ccccc43)cc2)cc1,3.85% (inactive),
CCn1cc(C(=O)N2CCN(c3cc(C)ccc3C)CC2)c(=O)c2cc(S(=O)(=O)N(C)C3CCCCC3)ccc21,2% (inactive),
CCOC(=O)c1c(NC(=O)c2ccc(S(=O)(=O)N(CC)CC)cc2)sc2c1CCCCC2,-9.3% (inactive),

SMILES,"activity change, negative = inhibition",Potency
CCC(=O)Nc1ccc2nc(SCC(=O)N3CCc4ccccc43)sc2c1,17% (inactive),
COc1cc(NC(=O)c2noc3c2CSc2ccccc2-3)cc(OC)c1OC,22.2% (inactive),
Cc1ccc(C)c(S(=O)(=O)c2nnn3c2nc(N2CCOCC2)c2sccc23)c1,9.64% (inactive),
O=C(Nc1ccc(S(=O)(=O)N2CCC(c3nc4ccccc4s3)CC2)cc1)c1ccccc1F,16.5% (inactive),
CCOC(=O)c1c(C)oc2nc(C)nc(N3CCN(c4ccc(OC)cc4)CC3)c12,13.8% (inactive),
CCS(=O)(=O)N1CCc2cc(C(=O)NCc3ccc(OC)cc3)ccc21,21.8% (inactive),
Cc1oc2ncn(CC(C)C)c(=O)c2c1C(=O)N1CCN(c2ccccc2F)CC1,13.4% (inactive),
O=C(CC(NCc1cccnc1)C(=O)O)Nc1ccc(O)cc1 (centres undefined),18.5% (inactive),
CC1CCC(N2CC(=O)N(CCC3=CCCCC3)C(c3ccc(F)cc3)C2=O)CC1 (centres undefined),8.65% (inactive),
Cc1cccc(NC(=O)Cn2c(C(F)(F)F)nc3ccccc32)c1C,5.01% (inactive),
CCOC(=O)c1c(C)[nH]c(CCC(=O)NCCCN2CCN(c3cc(C)ccc3C)CC2)c1C,-1.88% (inactive),
O=C(COc1ccccc1)NCc1ccc2c(c1)CCN2C(=O)c1ccc(F)cc1,6.72% (inactive),
Cc1ccc2c(=O)c(C(=O)c3ccc(Cl)cc3)cn(CC(=O)NC3CCCCC3)c2n1,18.9% (inactive),
CCOc1ccc(-c2cc3nc(C4CCN(C(=O)OC(C)(C)C)CC4)c(C(=O)Nc4ccc(C(=O)OC)cc4)cn3n2)cc1,-0.405% (inactive),
Cc1ccc(C(=O)NCCSc2c(C)[nH]c3ccccc23)cc1C,9.55% (inactive),
Fc1ccc(C(Nc2ccc(Cl)c(C(F)(F)F)c2)c2nnc(-c3ccccc3)o2)cc1 (centres undefined),5.04% (inactive),
Cc1ccc(NC(=O)c2cc(S(=O)(=O)NCCC3=CCCCC3)ccc2F)cc1C,-2.66% (inactive),
COc1ccc(CCC(=O)NCCc2csc(-c3ccc(Cl)cc3)n2)cc1,2.64% (inactive),
Cc1nnc(N2CCCC(C(=O)NCCN(C)C)C2)c2nn(-c3ccccc3)c(C)c12 (centres undefined),1.73% (inactive),
Cc1c(-c2nc(-c3ccc4c(c3)OCO4)no2)nnn1-c1ccc(Br)cc1F,3.22% (inactive),
Cc1ccccc1C(=O)Nc1ccccc1NC(=O)c1ccccc1C,0.475% (inactive),
COc1ccc(-c2nc3sc(CCNS(=O)(=O)c4ccc(F)c(C)c4)c(C)n3n2)cc1,1.12% (inactive),
COC(=O)CN1C(=O)CSc2ccc(S(=O)(=O)Nc3cc(C)ccc3C)cc21,-2.29% (inactive),
Fc1ccc(CSc2nc(NCc3ccccc3)c3ccccc3n2)cc1,6.25% (inactive),
Cc1ccc2cccc(NC(=O)c3ccc(OC(C)C)cc3)c2n1,-6.92% (inactive),
Cc1cc(C)c(NC(=O)c2cc3sc(Cl)cc3n2C)c(C)c1,,56.2 µM (active)
O=C(COc1ccccc1)OCc1cc(=O)n2nc(-c3cccs3)sc2n1,-3.28% (inactive),
